Source: PubChem BioAssay (NCI)
The panel holds about 79,000 compounds, 15% with a hit somewhere; the sample as a whole holds those more often. Activity calls are given as the source filed them. Cut-off read from the data, not from the text of the source: active = growth inhibition above about 70%; inactive = the rest.

Legend:
[1] = NCI Yeast Anticancer Drug Screen. Data for the rad52 strain (AID 147);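 note: 0% = growth of vehicle-treated control cultures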; conditions: S. cerevisiae rad52 mutant growth inhibition, stronger effect = higher value
Outline: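 Vehicle-treated cultures served as the reference for growth inhibition of compound-exposed yeast bearing a DNA repair mutation.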

[2] = NCI Yeast Anticancer Drug Screen. Data for the wt1 strain (AID 149);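 note: 0% = growth of vehicle-treated wt1 cultures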; conditions: S. cerevisiae wt1 strain (SPY 50644) growth inhibition, stronger effect = higher value
Outline: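 Measured: growth of wt1 yeast under compound versus vehicle treatment, reported as inhibition.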

[3] = NCI Yeast Anticancer Drug Screen. Data for the rad50EPP+ strain (AID 151);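 note: 0% = growth of vehicle-treated control cultures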; conditions: S. cerevisiae rad50 mutant strain, stronger effect = higher value
Outline: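 In this screen, rad50EPP+ yeast were exposed to compounds. Growth inhibition was scored against vehicle-treated controls.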

[4] = NCI Yeast Anticancer Drug Screen. Data for the mgt1 strain (AID 153); conditions: S. cerevisiae mgt1 mutant growth inhibition, stronger effect = higher value
Outline: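 mgt1 strain exposed; growth vs vehicle control recorded as inhibition.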

[5] = NCI Yeast Anticancer Drug Screen. Data for the rad50 strain (AID 155);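 note: 0% = growth of vehicle-only cultures of the same strain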; conditions: S. cerevisiae rad50 strain growth inhibition, stronger effect = higher value
Outline: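 Growth of the mutant yeast was measured after compound exposure and referenced to vehicle-treated cultures.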

[6] = NCI Yeast Anticancer Drug Screen. Data for the mec2-1 strain (AID 157); conditions: S. cerevisiae mec2-1 strain, stronger effect = higher value
Outline: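 Vehicle-treated cultures served as reference for growth inhibition of compound-exposed mec2-1 yeast.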

[7] = NCI Yeast Anticancer Drug Screen. Data for the sgs1 mgt1 strain (AID 161);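 note: 0% = growth of cultures given vehicle only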; conditions: S. cerevisiae sgs1 mgt1 strain, stronger effect = higher value
Outline: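 Test agents were incubated with a DNA-repair-mutant yeast strain. Growth was then read and compared against vehicle-treated controls.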

[8] = NCI Yeast Anticancer Drug Screen. Data for the CLN2oe strain (AID 163);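 note: 0% = growth of vehicle-only control cultures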; conditions: S. cerevisiae CLN2oe strain, stronger effect = higher value
Outline: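 Inhibition relative to vehicle-treated yeast is reported. Cells: strain with genetic alteration in cell-cycle control, grown with compound.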

[9] = NCI Yeast Anticancer Drug Screen. Data for the cln2 rad14 strain (AID 165);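 note: 0% = growth equal to vehicle treated cultures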; conditions: S. cerevisiae cln2 rad14 strain, stronger effect = higher value
Outline: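 Each compound was tested on cln2 rad14 yeast. Inhibition of growth was calculated against vehicle-exposed controls.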

[10] = NCI Yeast Anticancer Drug Screen. Data for the bub3 strain (AID 167); conditions: S. cerevisiae bub3 mutant strain, stronger effect = higher value
Outline: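 Whole-cell yeast assay. The mutant strain was incubated with compounds, and growth inhibition was determined by comparison with vehicle-treated cells.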

[11] = NCI Yeast Anticancer Drug Screen. Data for the mlh1 strain (AID 171);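 note: 0% = growth of vehicle-treated control cultures of the same strain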; conditions: S. cerevisiae mlh1 strain growth inhibition, stronger effect = higher value
Outline: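 Vehicle-normalised growth inhibition of a repair- or checkpoint-altered yeast strain following compound treatment.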

[12] = NCI Yeast Anticancer Drug Screen. Data for the sgs1 strain (AID 173);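 note: 0% = growth of vehicle-only control cultures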; conditions: S. cerevisiae sgs1 mutant, stronger effect = higher value
Outline: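 Screen format: yeast with repair or checkpoint alterations, compound exposure, growth read relative to vehicle.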

[13] = NCI Yeast Anticancer Drug Screen. Data for the mlh1 rad18 strain (AID 175); conditions: S. cerevisiae mlh1 rad18 strain growth inhibition, stronger effect = higher value
Outline: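 Vehicle-treated cultures served as the reference for growth inhibition in a yeast strain carrying DNA damage repair alterations exposed to each compound.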

[14] = NCI Yeast Anticancer Drug Screen. Data for the rad18 strain (AID 177); conditions: S. cerevisiae rad18 mutant growth inhibition, stronger effect = higher value
Outline: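 Test articles were incubated with altered yeast defective in DNA damage repair. Results are given as inhibition of growth versus vehicle.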

[15] = NCI Yeast Anticancer Drug Screen. Data for the rad14 strain (AID 159);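 note: 0% = growth of vehicle-treated control cultures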; conditions: S. cerevisiae rad14 strain growth inhibition, stronger effect = higher value
Outline: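 Here, inhibition of yeast growth was measured after compound exposure, using a strain with a genetic defect in DNA damage repair and vehicle-treated cultures as the reference.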

[16] = NCI Yeast Anticancer Drug Screen. Data for the wt2 strain (AID 169);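 note: 0% = growth of vehicle-treated yeast cultures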; conditions: S. cerevisiae wt2 strain growth inhibition, stronger effect = higher value
Outline: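 Inhibition of yeast growth was determined after compound treatment, normalised to controls receiving only vehicle.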

[17] = at 5.0 µM (retest, dose inferred, filed as 0.5)
[18] = at 50.0 µM (retest, dose inferred, filed as 5.0)

Measured: growth inhibition

O=C(/C=C\c1ccc(Cl)cc1Cl)c1cccs1
active: [7]; [18] 71% | [10]; [18] 85% | [13]; [18] 88% | [14]; at 33.0 µM 73% | [14]; at 100.0 µM 84%
inactive: [1]; at 1.2 µM -2% | [1]; at 3.7 µM -3% | [1]; at 11.0 µM 3% | [1]; at 33.0 µM 10% | [1]; at 100.0 µM 16% | [2]; at 1.2 µM -2% | [2]; at 3.7 µM 0% | [2]; at 11.0 µM -5% | [2]; at 33.0 µM -6% | [2]; at 100.0 µM -7% | [3]; at 1.2 µM 9% | [3]; at 3.7 µM 23% | [3]; at 11.0 µM 47% | [3]; at 33.0 µM 55% | [3]; at 100.0 µM 58% | [4]; at 1.2 µM -4% | [4]; at 3.7 µM -6% | [4]; at 11.0 µM -4% | [4]; at 33.0 µM 2% | [4]; at 100.0 µM 5% | [5]; at 1.2 µM -1% | [5]; at 3.7 µM -2% | [5]; [17] 0% | [5]; at 11.0 µM 0% | [5]; at 33.0 µM 0% | [5]; [18] 61% | [5]; at 50.0 µM -9.15% | [5]; at 100.0 µM 5% | [6]; at 1.2 µM -6% | [6]; at 3.7 µM -2% | [6]; [17] -10% | [6]; at 11.0 µM 1% | [6]; at 33.0 µM 10% | [6]; [18] 18% | [6]; at 50.0 µM -6.25% | [6]; at 100.0 µM 10% | [7]; [17] 0% | [7]; at 50.0 µM 10.2% | [8]; at 1.2 µM -9% | [8]; at 3.7 µM -21% | [8]; at 11.0 µM -17% | [8]; at 33.0 µM -14% | [8]; at 100.0 µM -18% | [9]; [17] 9% | [9]; [18] 27% | [9]; at 50.0 µM -29.9% | [10]; at 1.2 µM 10% | [10]; at 3.7 µM 22% | [10]; [17] 30% | [10]; at 11.0 µM 38% | [10]; at 33.0 µM 47% | [10]; at 50.0 µM 54.9% | [10]; at 100.0 µM 48% | [11]; at 1.2 µM -4% | [11]; at 3.7 µM 0% | [11]; at 11.0 µM 1% | [11]; at 33.0 µM 7% | [11]; at 100.0 µM 12% | [12]; at 1.2 µM 0% | [12]; at 3.7 µM 1% | [12]; at 11.0 µM 12% | [12]; at 33.0 µM 33% | [12]; at 100.0 µM 45% | [13]; [17] 27% | [13]; at 50.0 µM 1.1% | [14]; at 1.2 µM 3% | [14]; at 3.7 µM 6% | [14]; at 11.0 µM 29%

S=C(S)NN1CCOCC1
inactive: [1]; at 3.7 µM 68% | [1]; at 11.0 µM 35% | [1]; at 33.0 µM 38% | [1]; at 100.0 µM 50% | [2]; at 1.2 µM 43% | [2]; at 3.7 µM 29% | [2]; at 11.0 µM 35% | [2]; at 33.0 µM 51% | [2]; at 100.0 µM 60% | [5]; at 3.7 µM 57% | [5]; at 11.0 µM 29% | [5]; at 33.0 µM 23% | [5]; [18] 66% | [5]; at 100.0 µM 28% | [6]; at 3.7 µM 60% | [6]; [17] 65% | [6]; at 11.0 µM 32% | [6]; at 33.0 µM 28% | [6]; [18] -4% | [6]; at 100.0 µM 35% | [15]; at 1.2 µM 33% | [15]; at 3.7 µM 36% | [15]; at 11.0 µM 34% | [15]; at 33.0 µM 42% | [15]; at 100.0 µM 52% | [8]; at 1.2 µM 57% | [8]; at 3.7 µM 31% | [8]; at 11.0 µM 29% | [8]; at 33.0 µM 27% | [8]; at 100.0 µM 42% | [9]; [18] 22% | [10]; at 1.2 µM 69% | [10]; at 3.7 µM 59% | [10]; at 11.0 µM 31% | [10]; at 33.0 µM 7% | [10]; at 100.0 µM 8% | [16]; at 1.2 µM 64% | [16]; at 3.7 µM 31% | [16]; at 11.0 µM 26% | [16]; at 33.0 µM 34% | [16]; at 100.0 µM 31% | [11]; at 1.2 µM 63% | [11]; at 3.7 µM 30% | [11]; at 11.0 µM 30% | [11]; at 33.0 µM 34% | [12]; at 3.7 µM 47% | [12]; at 11.0 µM 39% | [12]; at 33.0 µM 54% | [12]; at 100.0 µM 50%
active: [1]; at 1.2 µM 84% | [3]; at 1.2 µM 96% | [3]; at 3.7 µM 80% | [3]; at 11.0 µM 86% | [3]; at 33.0 µM 84% | [3]; at 100.0 µM 89% | [5]; at 1.2 µM 87% | [5]; [17] 89% | [5]; at 50.0 µM 85.2% | [6]; at 1.2 µM 80% | [6]; at 50.0 µM 97.8% | [7]; [17] 92% | [7]; [18] 91% | [7]; at 50.0 µM 77.2% | [9]; [17] 83% | [9]; at 50.0 µM 87.5% | [10]; [17] 85% | [10]; [18] 70% | [10]; at 50.0 µM 96% | [11]; at 100.0 µM 72% | [12]; at 1.2 µM 84% | [13]; [17] 94% | [13]; [18] 92% | [13]; at 50.0 µM 86.8%
